This is one part of a sample in which hits are shown more often than they occur.
IDE exosite inh: exo-site inhibitors of human insulin-degrading enzyme. P14735. purified IDE, FL-6b probe fluorescence polarization; active compounds read low. z-score at 20 µM. 17,000 compounds, 6.3% hits;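 active = z-score of -3 or lower, meaning strong loss of probe binding signal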;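 note: His-tagged human IDE residues 42-1019 made in E. coli with 30 nM FL-6b probe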
Target sequence (P14735 42-1019 limits assumed): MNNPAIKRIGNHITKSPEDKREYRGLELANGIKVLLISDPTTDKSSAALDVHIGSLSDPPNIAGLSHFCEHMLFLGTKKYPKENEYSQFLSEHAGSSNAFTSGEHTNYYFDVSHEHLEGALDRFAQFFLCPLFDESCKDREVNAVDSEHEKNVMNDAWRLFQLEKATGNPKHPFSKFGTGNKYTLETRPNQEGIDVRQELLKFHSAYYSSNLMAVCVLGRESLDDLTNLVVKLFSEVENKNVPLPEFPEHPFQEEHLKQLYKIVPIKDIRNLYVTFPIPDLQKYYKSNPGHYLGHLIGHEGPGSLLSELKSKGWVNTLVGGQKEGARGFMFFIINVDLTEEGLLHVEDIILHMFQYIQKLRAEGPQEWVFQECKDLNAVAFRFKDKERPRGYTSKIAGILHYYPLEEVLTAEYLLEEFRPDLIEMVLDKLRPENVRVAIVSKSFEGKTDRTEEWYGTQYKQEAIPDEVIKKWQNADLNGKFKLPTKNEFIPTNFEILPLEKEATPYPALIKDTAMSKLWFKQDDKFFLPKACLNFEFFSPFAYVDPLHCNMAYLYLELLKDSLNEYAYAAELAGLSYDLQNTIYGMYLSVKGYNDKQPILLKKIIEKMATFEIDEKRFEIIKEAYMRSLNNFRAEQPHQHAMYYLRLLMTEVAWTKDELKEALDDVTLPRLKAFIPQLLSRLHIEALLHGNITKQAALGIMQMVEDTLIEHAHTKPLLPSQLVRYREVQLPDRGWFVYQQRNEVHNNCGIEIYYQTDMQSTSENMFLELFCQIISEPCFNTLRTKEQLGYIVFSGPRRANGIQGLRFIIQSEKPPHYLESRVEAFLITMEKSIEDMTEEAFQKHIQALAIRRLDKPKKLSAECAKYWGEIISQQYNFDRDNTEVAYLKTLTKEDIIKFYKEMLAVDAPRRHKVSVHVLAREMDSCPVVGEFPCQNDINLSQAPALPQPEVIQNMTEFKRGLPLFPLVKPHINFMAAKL
* hit, by the source's call.

SMILES	IDE exosite inh
COc1ccc(-c2ccc([C@H]3[C@@H](C#N)N(C(=O)NC4CCCCC4)[C@H]3CO)cc2)cc1	0.59
CN1C[C@H]2[C@@H](c3ccccc31)[C@@H](CO)N2S(=O)(=O)c1ccccc1	2.6
O=C(C1CCC1)N1CC(=O)N2[C@H](CO)[C@H](c3ccc(-c4cccnc4)cc3)[C@H]2C1	-2.1
CCS(=O)(=O)N1CC(=O)N2[C@H](CO)[C@@H](c3ccc(-c4cccc(F)c4)cc3)[C@@H]2C1	-3.2*
COCC(=O)NC[C@H]1N[C@H](CO)[C@@H]1c1ccc(C#CC2CCCCC2)cc1	1.4
N#C[C@H]1[C@@H](c2ccccc2C2=CCCC2)[C@H](CO)N1C(=O)NC1CCCCC1	-1.4
O=C(C1CC1)N1CC(=O)N2[C@H](C1)[C@H](c1ccc(-c3cccnc3)cc1)[C@@H]2CO	0.95
CCCN1C[C@@H](C)[C@@H](OC)CN(C)C(=O)c2ccc(NS(=O)(=O)c3cn(C)cn3)cc2OC[C@H]1C	-0.58
CCCC#Cc1ccc([C@H]2[C@H]3CN(C(=O)NC4CCCC4)CC(=O)N3[C@H]2CO)cc1	-0.53
O=C(c1ccc(F)cc1)N1CC(=O)N2[C@H](CO)[C@@H](c3ccc(C#CC4CCCCC4)cc3)[C@H]2C1	4.1
CCCNC(=O)N[C@@H]1C=C[C@H](CC(=O)N2CCN(C)CC2)O[C@@H]1CO	1.4
O=C(c1cccc(F)c1)N1CC(=O)N2[C@H](CO)[C@@H](c3ccc(C#Cc4ccc(F)cc4)cc3)[C@@H]2C1	1.3
Cc1ccc(-c2ccccc2[C@@H]2[C@H](C#N)N(C(=O)c3cccc(F)c3)[C@H]2CO)cc1	0.43
C[C@H](CO)N1C[C@H](C)[C@H](CN(C)Cc2cccnc2)Oc2ncc(-c3ccc(C#N)cc3)cc2C1=O	0.17
O=C(C1CCC1)N1CC(=O)N2[C@@H](CO)[C@@H](c3ccc(C4=CCCCC4)cc3)[C@@H]2C1	-3.9*
CN1C(=O)c2cc(NC(=O)Cc3cccs3)ccc2OC[C@H]2O[C@H](CC(=O)NCCCN3CCOCC3)CC[C@@H]21	-0.35
COCCNC(=O)C[C@@H]1CC[C@H]2[C@@H](COC[C@H](O)CN2C(=O)c2cc(Cl)cc(Cl)c2)O1	0.27
Cc1ccccc1S(=O)(=O)N1CCCCN2[C@H](C1)[C@H](c1ccc(-c3cccc(F)c3)cc1)[C@@H]2CO	2.8
CS(=O)(=O)N1CCCCN2[C@H](CO)[C@@H](c3ccc(Br)cc3)[C@@H]2C1	2.2
CCCNC(=O)N1CC(=O)N2[C@H](CO)[C@H](c3ccc(C#Cc4cccc(F)c4)cc3)[C@@H]2C1	-8.5*
COc1cccc(-c2ccc([C@@H]3[C@H]4CN(C(=O)c5ccncc5)CC(=O)N4[C@H]3CO)cc2)c1	-11*
O=C(C[C@H]1CC[C@@H]2[C@H](COC[C@H](O)CN2Cc2nccs2)O1)N1CCC(Cc2ccccc2)CC1	-1.6
COc1cccc(C#Cc2ccc([C@H]3[C@@H](CO)N4C(=O)CN(C(=O)Cc5cccnc5)C[C@H]34)cc2)c1	-2
CCC(=O)N1CCCCN2[C@H](CO)[C@@H](c3ccc(C#CCOC)cc3)[C@@H]2C1	2.4
O=C(C1CCC1)N1CC(=O)N2[C@@H](CO)[C@@H](c3ccc(-c4ccccc4F)cc3)[C@@H]2C1	-5.6*
SMILES	IDE exosite inh
O=C(C1CCC1)N1CC2(C1)[C@@H](c1ccccc1)[C@@H](CO)N2Cc1nccs1	1.3
COc1ccccc1-c1ccc([C@H]2[C@@H](C#N)N(C(=O)C3CC3)[C@@H]2CO)cc1	-3.2*
N#C[C@@H]1[C@@H](c2ccc(/C=C/c3ccccc3)cc2)[C@@H](CO)N1C(=O)C1CCC1	2
CN(C)C(=O)c1cccc(-c2ccc([C@@H]3[C@@H](C#N)N(C(=O)C4CC4)[C@H]3CO)cc2)c1	0.87
C[C@H]1CCCCO[C@H](CN(C)S(=O)(=O)c2ccccc2)[C@@H](C)CN([C@@H](C)CO)C(=O)c2cc(NC(=O)Nc3ccc4c(c3)OCO4)ccc2O1	0.22
COCC#Cc1ccc([C@H]2[C@H](CO)N3CCCCN(C(=O)COC)C[C@@H]23)cc1	3.5
Cc1cccc(-c2ccc([C@@H]3[C@@H](CO)N4CCCCN(S(=O)(=O)c5cn(C)cn5)C[C@@H]34)cc2)c1	-18*
CCCNC(=O)c1cc2c(c(-c3cccc(-c4ccc(F)cc4)c3)n1)[C@H](CCO)N([S@@](=O)C(C)(C)C)C2	1.5
O=C([C@@H]1[C@@H](CO)[C@@H]2Cn3c(cccc3=O)[C@H]1N2)N1CCc2ccccc2C1	-0.17
COc1ccccc1NC(=O)N1CC(=O)N2[C@H](CO)[C@H](c3ccc(-c4cccc(C)c4)cc3)[C@@H]2C1	-3.7*
CCCC#Cc1ccc([C@@H]2[C@H]3CN(S(=O)(=O)Cc4ccccc4)CC(=O)N3[C@H]2CO)cc1	4.6
O=C(c1ccncc1)N1CCCCN2[C@@H](CO)[C@@H](c3ccc(-c4ccccc4)cc3)[C@@H]2C1	-0.96
COCC#Cc1ccc([C@@H]2[C@H]3CN(C(=O)C4CC4)CC(=O)N3[C@H]2CO)cc1	2.6
CC(C)C#Cc1ccc([C@@H]2[C@H](CO)N3CCCCN(C(=O)NC(C)C)C[C@@H]23)cc1	-0.18
Cc1ccccc1-c1ccc([C@H]2[C@H](CO)N3CCCCN(S(=O)(=O)c4cn(C)cn4)C[C@@H]23)cc1	-7.1*
CC(C)NC(=O)N1[C@@H]2CNC[C@H]1C2c1ccc(-c2cccc(C#N)c2)cc1 (stereo partly specified)	3.9
CS(=O)(=O)N1CCCCN2[C@H](CO)[C@@H](c3ccc(C#Cc4ccccn4)cc3)[C@H]2C1	-1.8
COc1ccc(NC(=O)N2CC(=O)N3[C@H](C2)[C@H](c2ccc(-c4ccccc4)cc2)[C@@H]3CO)cc1	0.54
O=S(=O)(Cc1ccccc1)N1[C@@H]2CNC[C@H]1C2c1ccc(-c2ccccc2)cc1 (stereo partly specified)	-0.66
COc1cccc(C#Cc2ccc([C@@H]3[C@H](CO)N4C(=O)CN(C(=O)Cc5ccccc5)C[C@@H]34)cc2)c1	-0.78
O=C(C[C@H]1CC[C@H]2[C@@H](COC[C@@H](O)CN2Cc2ccc(F)cc2)O1)NCCc1ccccc1	-0.51
O=C(C[C@H]1CC[C@H]2NC[C@H](O)COC[C@@H]2O1)NCc1ccc2c(c1)OCO2	0.76
N#C[C@@H]1[C@H](c2ccc(-c3ccccc3F)cc2)[C@H](CO)N1C(=O)C1CCC1	0.44
COc1cccc(C#Cc2ccc([C@@H]3[C@@H](CO)N4C(=O)CN(C(C)=O)C[C@@H]34)cc2)c1	-7.5*
O=C(c1cccnc1)N1CCCCN2[C@@H](CO)[C@H](c3ccc(C#Cc4cccnc4)cc3)[C@@H]2C1	0.61
SMILES	IDE exosite inh
CCCC#Cc1ccc([C@@H]2[C@@H](CO)N3C(=O)CN(C(=O)NCCC)C[C@@H]23)cc1	1.7
O=C(c1ccccc1)N1CC(=O)N2[C@H](CO)[C@@H](c3ccc(/C=C/c4ccccc4)cc3)[C@H]2C1	-0.53
COCC(=O)N1CCCCN2[C@H](CO)[C@H](c3ccc(C#Cc4ccc(OC)cc4)cc3)[C@@H]2C1	-8.5*
O=C(Cc1ccccn1)N1CC(=O)N2[C@H](CO)[C@@H](c3ccc(-c4ccc(F)cc4)cc3)[C@@H]2C1	2.1
O=C1CNC[C@@H]2[C@@H](c3ccc(C4=CCCC4)cc3)[C@H](CO)N12	1.2
CC(=O)N1[C@H](CO)[C@@H](c2ccccc2)[C@H]1CN(C)S(=O)(=O)c1ccccc1	-2.1
